High-throughput results deposited in PubChem BioAssay by Small Molecule Screening Facility, UW Madison.
RMI FANCM FP – inhibitors of human RMI core complex binding to FANCM MM2 | hit rate 0.58% among 70,000 | FP signal (polarization) at 33 µM | Fluorescence polarization, RMI core complex with F-MM2 peptide; stronger effect = lower value | AID 1159607; in the data active means FP signal below about 40
* hit, by the source's call; ! = not active in a repeat. The sample as a whole holds a higher share of hits than the screen did.

SMILES	RMI FANCM FP
O=C(CSc1nc2c(oc3ccccc32)c(=O)n1CC1CCCO1)Nc1cccc(Cl)c1 (stereo unspecified)	67
COc1ccccc1NC(=O)N1CCn2cccc2C1c1ccc(Br)cc1 (stereo unspecified)	56
CCCOc1ccc(Br)cc1C1C(C(N)=O)=C(C)Nc2ncnn21 (stereo unspecified)	68
O=C1N=c2ccccc2=CC1=Cc1sc(=S)n(Cc2ccccc2)c1O	56
COc1ccccc1-c1nc(=S)c(C(C)=O)c(C)[nH]1	59
COc1ccc(Nc2c(Cl)cc(OC)cc2Cl)cc1	58
CC(C)N1CCc2c(sc(NC(=O)c3ccc(Cl)s3)c2-c2nc3ccccc3s2)C1	-19*
CC1(C)CC(=O)c2c(nc(SCC(=O)c3ccc(Cl)c(Cl)c3)c(C#N)c2-c2ccccc2)C1	131
NC(=O)c1ccc(NC(=O)C(=O)NCC(c2cccc3ccccc23)N2CCCC2)cc1 (stereo unspecified)	79
O=C(O)CC(NS(=O)(=O)c1cc(S(=O)(=O)NC(CC(=O)O)c2ccccc2)c2cccc3c2c1NC3=O)c1ccccc1 (stereo unspecified)	52
CCOc1ccccc1Oc1c(C)oc2c3c(ccc2c1=O)OCN(Cc1ccccn1)C3	61
O=C(Nc1ccc(F)c(Cl)c1)C1CCN(c2ccc(-c3ccco3)nn2)CC1	74
O=C1c2cccc3c(Br)ccc(c23)C(=O)N1CCO	-1*
N#CC1=C(N)OC(c2ccco2)=C(C#N)C1c1ccco1 (stereo unspecified)	56
Cc1cc(SCC(=O)Nc2ccc(F)c(Cl)c2)nc2ccccc12	81
CC(C)N1CCc2c(sc(NC(=O)c3ccc(S(=O)(=O)N4CCCCCC4)cc3)c2-c2nc3ccccc3s2)C1	3
Cc1ccc(C)c(OCC(=O)N2CCC(C)CC2)c1	67
O=C(Cc1csc(SCc2ccc(Br)cc2)n1)NC1CCCC1	66
COc1ccc2c(c1)OC[C@@H](Cc1ccc(OC)c(OC)c1)[C@H]2O	58
COc1ccc(OC)c(COCC(O)CN2C(C)(C)CC(O)CC2(C)C)c1 (stereo unspecified)	62
Cc1ccc(S(=O)(=O)NCc2ccco2)c(C)c1	62
Cc1ccccc1Cn1cnc2c(cnn2CCNC(=O)CC2CCCC2)c1=O	68
CCc1ccc(-c2cc3c(SCC(=O)Nc4ccc(C)cc4Br)nccn3n2)cc1	80
COCCN1CCCc2ccc(NS(=O)(=O)Cc3cccc(C)c3)cc21	0*
CC(N)C(=O)NC(Cc1ccccc1)C(=O)O (stereo unspecified)	60
SMILES	RMI FANCM FP
CC1C(=O)N2CCCc3cc(NC(=O)c4ccc(Cl)c([N+](=O)[O-])c4)cc1c32 (stereo unspecified)	53
O=C(NCC(=O)N1CCOC(c2ccccc2)C1)c1c(F)cccc1Cl (stereo unspecified)	73
CSc1nccc(-c2sc(-c3ccc(Cl)cc3)nc2C)n1	32*
O=C(Nc1nc(-c2cc([N+](=O)[O-])cs2)cs1)c1ccc(S(=O)(=O)N2CCOCC2)cc1	72
C[C@H](CCC(=O)O)[C@H]1CC[C@H]2[C@@H]3[C@H](O)C[C@@H]4C[C@H](O)CC[C@]4(C)[C@H]3CC[C@]12C	42
CCOC(=O)c1ccc(N=Cc2ccccn2)cc1	51
Cc1csc(NC(=O)c2c[nH]c3c(C(F)(F)F)cccc3c2=O)n1	67
COc1ccc(C(=O)N/N=C\c2c(C)nn(-c3ccccc3)c2N2CCCCC2)cc1OC	57
COCCN1CCCc2ccc(NS(=O)(=O)c3ccc(C(C)(C)C)cc3)cc21	61
CC[n+]1c(-c2ccc(C)cc2)csc1Nc1ccc(NC(C)=O)cc1	54
Cc1ccc(N=C2C=C(SC#N)C(=O)C(SC#N)=C2)cc1	-16*
O=C(COc1ccc(F)cc1)N1CCN(c2ccc3nnc(-c4ccco4)n3n2)CC1	81
Cc1ccc(S(=O)(=O)c2nc(-c3ccccc3)oc2Sc2nc3ccccc3[nH]2)cc1	58
Cc1onc(-c2ccccc2Cl)c1C(=O)NCC(=O)N1CCOC(c2ccccc2)C1 (stereo unspecified)	73
COc1ccc(NC(=O)CSc2ccc(F)cc2)c([N+](=O)[O-])c1	9*
Cc1ccc(C(=O)Nc2sc3c(c2-c2nc4ccccc4s2)CCN(C(C)C)C3)c(C)c1	36
CCN1C(=O)C(C)(C)COc2ccc(NS(=O)(=O)c3ccc4c(c3)OCCO4)cc21	66
COC(=O)CSCCc1nc(-c2ccc(Cl)c(Cl)c2)cs1	53
O=C(CSc1nnc(NC(=O)c2cc(Br)ccc2Cl)s1)NC1CCCC1	55
Nc1nc2ncc(=O)[nH]c2c(=O)[nH]1	26*
O=C(OC[C@H]1O[C@H](OC(=O)c2cc(O)c(O)c(OC(=O)c3cc(O)c(O)c(O)c3)c2)[C@H](OC(=O)c2cc(O)c(O)c(OC(=O)c3cc(O)c(O)c(O)c3)c2)[C@@H](OC(=O)c2cc(O)c(O)c(OC(=O)c3cc(O)c(O)c(O)c3)c2)[C@@H]1OC(=O)c1cc(O)c(O)c(OC(=O)c2cc(O)c(O)c(O)c2)c1)c1cc(O)c(O)c(OC(=O)c2cc(O)c(O)c(O)c2)c1	29*
CCOC(=O)/C(C#N)=C/N=C(N/N=C\c1ccc(Cl)cc1)SC	56
Cc1nnc(SCC(=O)Nc2ccc(Cl)cc2)[nH]c1=O	57
Cc1nc2ccc(NC(=O)Nc3ccc4c(c3)OCO4)cc2c(=O)n1-c1ccc(Cl)cc1	28*
CCCCCC(=O)N=Nc1c(O)[nH]c2ccc([N+](=O)[O-])cc12	65
SMILES	RMI FANCM FP
Fc1ccc(-c2cc3c(SCc4cccc(C(F)(F)F)c4)nccn3n2)cc1	69
Cn1c(-c2nc(C(=O)NN3CCOCC3)cs2)cc2ccccc21	3*
CCNc1nc(SCC(=O)NC(=O)Nc2ccccc2)nc2sc3c(c12)CCN(C)C3	33*!
Cc1cc(Sc2nnc(N=CN(C)C)s2)c2ccccc2n1	56
CCOC(=O)CN1C(c2ccccc2F)Nc2ccc(Br)cc2C1c1ccccc1 (stereo unspecified)	27*
O=C1CCCC2=C1C(c1cccnc1)C1=C(CCCC1=O)O2	59
O/N=C(\c1ccccn1)C1CCCCC1	52
CC(C)CCN1C(=O)C(C)(C)COc2ccc(NC(=O)c3cc4ccccc4oc3=O)cc21	66
O=C(COc1ccc(Cl)cc1Cl)Nc1ccc(SCC(=O)N2CCCC2)nn1	71
Cc1nc(-c2ccnc(=S)[nH]2)cs1	57
NNc1nc2cc3c(cc2s1)OCCO3	-6*
CNC(=O)Cn1cnc2c([nH]c3ccccc32)c1=O	61
O=C1CCC(=O)N1c1cccc([N+](=O)[O-])c1	57
CCOC(=O)N1CCN(S(=O)(=O)c2ccc(C(=O)Nc3cc(C)on3)cc2)CC1	57
O=c1cc(O)cc(/C=C/c2ccc(O)c(O)c2)o1	15*
Cc1nc(-n2nc(-c3ccco3)cc2NC(=O)COc2ccccc2F)[nH]c(=O)c1C	41
CCOC(=O)c1c(NC(C)=O)sc(C)c1C	56
CCOc1ccccc1C(=O)Nc1ccc(-c2nc3cccnc3s2)cc1	94
O/N=C1\Cc2ccccc2OC1c1ccc(F)cc1 (stereo unspecified)	63
N#Cc1c(N)sc2c1CCC2	50
Cc1ccc(N2CCCS2(=O)=O)cc1NC(=O)C(=O)NCCN1CCOCC1	67
COc1cc(C(=O)Oc2c(Cl)cc(Cl)cc2C=Nc2cc(C)c(C)cc2C)cc(OC)c1OC	97
Cc1nc(-n2nc(-c3ccco3)cc2NC(=O)c2ccco2)[nH]c(=O)c1C	46
Cc1cccc(-c2noc(CSc3nc4ccccc4c(=O)n3C)n2)c1	62
O=C(Cc1csc(SCc2ccc(Br)cc2)n1)Nc1nccs1	21*
CCn1c(/C=N\Nc2nc3ccccc3s2)nc2ccccc21	59
COc1ccc(-c2cc(-c3ccccc3)nc3sc(C(=O)NCC4CCCO4)c(N)c23)cc1 (stereo unspecified)	9*
CCOC(=O)[C@H](CCc1ccccc1)N[C@H]1CCc2ccccc2N(CC(=O)O)C1=O	57
O=C(NN1C(=O)/C(=C\C=C\c2ccco2)SC1=S)c1ccc([N+](=O)[O-])cc1	21*
N#C/C(=C\Nc1ccc2c(c1)OCCO2)S(=O)(=O)c1ccc(Cl)cc1	60
